Test results from the supplement of paper PMC8540655.
Values without a mark were called inactive.

Tested on: Aedes aegypti larvae
Assay: larval motility relative to same well at 0 h (fraction); higher = more motile (less active compound), active = 0.4 or less
Conditions: 10 µM
Procedure, shortened: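 Each 96-well plate held about 10 Aedes aegypti larvae per well in 100 µL, along with solvent and larvicide control wells. Compounds were present at 10 µM with 1% v/v DMSO, and INVAPP recorded 200-frame movies at 100 ms intervals at 0, 2 and 24 h. Relative motility divides each well's score by its baseline score from the first recording, with the median taken across independent larval batches, of which there were three.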

SMILES | larval motility (2 h) | larval motility (24 h)
Cc1cc(O)c2c(c1)C(=O)c1c(I)c(O)c(I)c(O)c1C2=O | 0.851 | 1.08
OCCCCn1cnc2c(O)nc(NCc3ccc(Cl)c(Cl)c3)nc21 | 0.982 | 0.79
Cc1ccc(NC(=O)c2cc(Cl)ccc2O)cc1 | 0.656 | 0.616
NC1C2CC3CC(C2)CC1C3 (stereo not drawn) | 0.973 | 1.31
c1ccc(Cn2c(-c3ccccn3)nc3ccccc32)cc1 | 1.19 | 1.02
COCCn1cnc2c(=O)[nH]c(Nc3ccccc3)nc21 | 0.921 | 0.552
CC(C)(C)c1ccc(Oc2ccc(N)cc2)cc1 | 0.91 | 1.33
CC[N+]1(C/C2=C/CCCCCC2)CCC(NC(=O)C2c3cc(Cl)ccc3Oc3ccc(Cl)cc32)CC1 (stereo not drawn) | 1.22 | 0.723
Cc1cc(C2CCCCC2)n(O)c(=O)c1 | 0.66 | 1.09
O=C(c1nc2c(C(F)(F)F)cc(C3CC3)cn2c1Cl)N1CCN([C@H]2CC[C@H](O)CC2)C(=O)C1 | 0.697 | 0.894
COc1cc(C(C(=O)NC2CCCCC2)N(C(=O)Cc2c[nH]c3ccccc23)c2ccc(C(C)C)cc2)cc(OC)c1OC (stereo not drawn) | 1.42 | 1.32
Nc1nc(F)nc2c1ncn2[C@H]1O[C@@H](CO)[C@H](O)[C@@H]1O | 0.949 | 0.854
CC(=O)Nc1cc(NS(=O)(=O)c2ccc(Cl)cc2)cc2c(Cl)n[nH]c12 | 0.744 | 0.752
O=C(N[C@H](Cc1cccc2ccccc12)C(=O)NCCc1c[nH]cn1)C1Cc2ccccc2C1 | 0.819 | 0.952
O=S(=O)(NCB(O)O)c1ccc(-c2nnn[nH]2)cc1C(F)(F)F | 0.999 | 1.46
O=C(O)C[C@H]1CC[C@H](c2ccc(-c3ccc(Nc4ccc(C(F)(F)F)nc4)cn3)cc2)CC1 | 0.644 | 0.489
COc1ccc(NC(=O)c2cc3ccccn3n2)cc1 | 0.48 | 0.782

SMILES | larval motility (2 h) | larval motility (24 h)
Clc1cccc(-c2nnc(-c3ccccc3)o2)c1 | 0.402 | 0.691
O=C(O)c1cc(-c2ccccc2)nc2ccccc12 | 0.53 | 0.971
Nc1cc(N)c2nc(-c3ccccc3)c(Nc3ccc(F)cc3)nc2c1 | 0.877 | 0.892
COc1cc(Cc2cnc(N)nc2N)cc(OC)c1OC | 0.864 | 0.829
CC(Oc1ccc(Cl)cc1Cl)C(=O)NCc1ccc2c(c1)OCO2 (stereo not drawn) | 0.508 | 0.902
CCC[C@H](NC(=O)[C@@H]1[C@H]2CCC[C@H]2CN1C(=O)[C@@H](NC(=O)[C@@H](NC(=O)c1cnccn1)C1CCCCC1)C(C)(C)C)C(=O)C(=O)NC1CC1 | 0.881 | 0.577
Cc1ccc(S(=O)(=O)Nc2cccc3cccnc23)cc1 | 1.02 | 0.566
NC[C@H]1O[C@H](O[C@H]2[C@H](O)[C@@H](O[C@H]3O[C@H](CO)[C@@H](O)[C@H](N)[C@H]3O)[C@H](N)C[C@@H]2N)[C@H](N)C[C@@H]1O | 0.727 | 1.43
NCc1ccc(S(N)(=O)=O)cc1 | 0.675 | 0.66
O=C(c1ccc(F)cc1)N1CCN2C(=O)c3ccccc3C12c1ccccc1 (stereo not drawn) | 1.12 | 0.984
OC(Cn1cncn1)(Cn1cncn1)c1ccc(F)cc1F | 1.05 | 0.875
C[C@H]1CC[C@@]2(O)C(C)(C)[C@@H]3CC[C@@]2(C)[C@H]1C3 | 0.756 | 0.757
Cn1cncc1[C@@](N)(c1ccc(Cl)cc1)c1ccc2c(c1)c(-c1cccc(Cl)c1)cc(=O)n2C | 0.645 | 0.876
O=C(Nc1cccc(C2=NCCN2)c1)c1ccc(-c2ccc(C(=O)Nc3cccc(C4=NCCN4)c3)cc2)cc1 | 0.648 | 0.961
Nc1nnc(-c2ccc(Cl)cc2)s1 | 0.916 | 0.877
CC1(C)Cc2c(C#N)c(SCCc3ccccc3)nc(N3CCOCC3)c2CO1 | 0.485 | 1.28
CONC(=N)c1ccc(-c2ccc(-c3ccc(C(=N)NOC)cc3)o2)cc1 | 0.699 | 2.2
